Compound activity as filed in PubChem.
This is one part of a sample in which hits are shown more often than they occur.
Tg IFNy HTS = blocks Toxoplasma gondii growth in the presence of IFN-gamma. 69,000 compounds, 3.8% hits. AID 1259416. Toxoplasma gondii growth in IFN-gamma-treated host cells; hits give low values. activity change, negative = inhibition, % (test concentration not listed); in the data active means activity change below about -70%, passing the limit was not always enough;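 further: host cells are HeLa cells infected with Toxoplasma gondii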
The depositor's hits bear a star; i = inactive.

SMILES	Tg IFNy HTS
c1cc(CN2CCC(c3ccnc(-c4ccncc4)c3)C2)n(-c2nccs2)c1 (centres undefined)	-50
c1ccc(-c2nnc3n2C2(CCCCC2)Cc2ccccc2-3)cc1	-66
CCn1ccnc1CN(C)Cc1noc(C)n1	-25
Cc1cc(C)n(Cc2nc(-c3ccc(NC(=O)c4cccs4)cc3)oc2C)n1	-25
Cc1ccc(-c2cccc(C(=O)N(C)Cc3nncn3C(C)C)c2)o1	3
O=C1COC2(CCN(Cc3ccco3)CC2)CN1CC1CC1	8
Cc1ccc(-c2coc(-c3ccc(NC(=O)c4sccc4C)cc3)n2)c(C)c1	34
Cc1cc(CN2CCCC2)ccc1Oc1cncc(C(=O)N2CCCC2)n1	1
COc1cc2c(N3CCN(C(=O)Nc4ccc(OC(C)C)cc4)CC3)ncnc2cc1OCCCN1CCCCC1	-17
CC(c1cc2ccccc2s1)N(O)C(N)=O (centres undefined)	-68
O=C(c1ccccn1)N1CCO[C@@H]2[C@H]1CC[C@H]2OCC1CCOCC1	42
OC(CSc1cccs1)CN1CCN(C(c2ccccc2)c2ccccc2)CC1 (centres undefined)	-94*
Cc1cccnc1CC(C)NC(=O)c1nc(C(C)C)cs1 (centres undefined)	52
NC(=O)C1Cn2ccnc2C2(CCN(C(=O)c3ccncc3)CC2)O1 (centres undefined)	-4
COCCN1C(=O)CCC12CCN(C(=O)COC)CC2	0
C#C[C@]1(OC(C)=O)CCC2C3CCC4=C/C(=N/O)CCC4C3CC[C@@]21CC (some centres undefined)	-78*
COc1ccccc1CN(Cc1cccnc1)Cc1ccoc1	-4
O=C(c1ccn[nH]1)N1CCOC2(CCCN(c3ccccc3)C2)C1 (centres undefined)	-1
CCCN1C(=O)CCc2cc(NC(=O)c3cc(Cl)ccc3OC)ccc21	-93*
COc1ccccc1NC(=O)N1C[C@@H]2N[C@H](C1)C2c1ccc(-c2cccc(C#N)c2)cc1 (some centres undefined)	-33
COc1ccc(-c2ccc3c(c2)[C@@H]2[C@@H](CCN2C(=O)Nc2ccccc2OC)[C@@H](CO)N3C)cc1	-72*
CCO[C@H]1CN(C(=O)NCc2ccccc2)[C@H]2COC[C@@H]12	-49
O=C(NCCCOc1ccccc1)c1c(O)cccc1O	12
Cn1ccnc1CN1C[C@@H](c2ccccc2)[C@@]2(CCNC2=O)C1	i
Cc1cc(C)nc(Nc2n[nH]c(COc3ccc4ccccc4c3)n2)n1	-44
SMILES	Tg IFNy HTS
CN(C)C(=O)[C@]12CCCN(C(=O)c3ccccn3)C[C@@H]1CN(c1ccccn1)C2	4
Fc1ccc(NC(=S)Nc2ccccc2Cl)cc1	35
O=C1COC2(CCN(C(=O)C3CCOC3)CC2)CN1Cc1ccccc1 (centres undefined)	-35
Cc1onc(-c2ccccc2Cl)c1C(=O)Nc1sc2c(c1C#N)CCC2	42
Cc1cc(CNC(=O)c2cc3ccccc3s2)c2ccccc2n1	12
Cc1ccc(CNC(=O)c2nc(Nc3ccc(F)cc3)c3ccccc3n2)cc1	-32
C[C@@H]1CN([C@H](C)CO)C(=O)c2cc(C#CC3(O)CCCC3)cnc2O[C@H]1CN(C)S(=O)(=O)c1cccc(F)c1	i
Fc1ccc(N2CCCN(Cc3cnc(-c4ccco4)nc3)CC2)cc1	20
CCn1nc(CNC(=O)c2cccc(C3CCNC3)c2)c2ccccc21 (centres undefined)	-86*
CSc1ccc(C2c3[nH]c4ccccc4c3CCN2C(=O)c2cccc(N(C)C)c2)cc1 (centres undefined)	40
Cc1ccc(Sc2c(Sc3ccc(C)cc3)c(=O)c2=O)cc1	-88*
Cc1cccc(-c2nc(Cn3nnc(C(=O)NCc4cccc(Br)c4)c3C)c(C)o2)c1	-98*
CCS(=O)(=O)N1CCN(c2cc(CN)nc(C)n2)CC1	1
Oc1ccc(-c2nc(-c3ccc(F)cc3)c(-c3ccncc3)[nH]2)cc1	-80*
COc1ccc(C(=O)N2CCc3c([nH]c4ccccc34)C2c2cccnc2)cc1OC (centres undefined)	70
O=C(CSCc1ccccc1Cl)NCCn1cccn1	74
CCOC(=O)c1cnc2oc3ccc(O)cc3c2c1-c1ccccc1	14
Cc1cc(C(=O)N2CCOc3c(O)cc(-c4ccccc4C)cc3C2)no1	-63
CC1Cc2ccccc2N1C(=O)c1cc2cccnc2n(Cc2ccccc2F)c1=O (centres undefined)	36
CCOc1ccc(NC(=O)c2nc(Nc3ccccc3)c3ccccc3n2)cc1	-38
COc1cccc(CN2CCC3(CC2)OC(C(N)=O)Cn2ccnc23)c1 (centres undefined)	101
C=CCn1c(=O)c(-c2nc(-c3ccc(OCC)cc3)no2)c(O)c2ccccc21	-16
COc1ccc(S(=O)(=O)N2CCc3nc(-c4ccccc4)sc3C2)cc1	-20
COc1ccc(C(=O)N(c2ccc(C)c(F)c2)C2(C(=O)NCc3ccccc3)CCN(C(C)=O)CC2)cc1	3
O=C(NCCc1csc(-c2ccc(Cl)cc2)n1)c1ccccc1C(F)(F)F	63
SMILES	Tg IFNy HTS
Cc1cc(C)c2cc(C#N)c(NCCCn3ccnc3)nc2c1	-101*
Cc1cc(C(=O)Nc2ccc3c(c2)C(=O)N(C)[C@H]2CC[C@@H](CC(=O)NCc4ccc(-c5ccccc5)cc4)O[C@H]2CO3)no1	-79*
COCCN1C(=O)CCC2C1CCN2C(=O)c1ccc2[nH]ccc2c1 (centres undefined)	0
Cc1nc2c(c(N(C)C)n1)CCN(C(=O)c1cc(C(C)C)nn1C)C2	2
C=CCOCc1cncc2c1CCN(S(=O)(=O)c1ccccc1)C2	-3
COc1ccccc1CNC(=O)CN1CCC(O)(c2ccccc2C)C1 (centres undefined)	4
COc1ccc(NC(=O)CN2CCC3(CC2)N=C(c2ccc(Cl)cc2)C(=O)N3)cc1	53
COc1ccc(-c2sncc2-c2ccccc2)cc1	-109*
CCOc1ccc(-c2nc3c(s2)CN(C(=O)Nc2ccc(C)c(C)c2)CC3)cc1	-106*
COc1cc(NC(=O)c2cc3ccccc3o2)ccc1NC(=O)c1cccs1	-111*
Nc1ncnc2c1ncn2[C@@H]1O[C@H](CO)[C@@H](O)[C@H]1O	14
CCc1ccccc1NC(=O)N1CCn2cnc(COCC3CC3)c2C1	-9
Cc1ccc2c(c1)N(C(=O)Cn1c(=O)cc(C(=O)N3CCCCC3)c3ccccc31)CCO2	5
Cc1cccc(N2C[C@H]3CN(c4cnn(C)c4)C(=O)[C@@H]3C2)n1	22
COc1ccc(S(=O)(=O)N2CCc3nc(-c4ccc(OC)c(OC)c4)sc3C2)cc1	-32
Cc1cnc(N2CCC3C2CCC(=O)N3Cc2csc(C)n2)nc1 (centres undefined)	-43
Fc1cccc(NC(=S)Nc2ccc3ccccc3c2)c1	-88*
O=C(c1nc2ccc(Cl)cn2c1CN1CC=CC1CO)N1CCCCCCC1 (centres undefined)	0
Cc1ccc(C)c(CNC(=O)c2nc(N3CCOCC3)c3ccccc3n2)c1	-87*
Cc1oc(C2CCN(C(=O)c3ccc(C(F)(F)F)cc3)CC2)nc1C(=O)N1CCCC1	6
CCOc1ccc(-c2nc(Cn3c(=O)c4c(C)cc(C)nc4n(Cc4ccco4)c3=O)c(C)o2)cc1	-1
CS(=O)(=O)c1ccc(-c2nc(-c3ccc(F)cc3)c(-c3ccncc3)[nH]2)cc1	11
Cc1nnsc1C(=O)N1CCCC(c2ccc(C(=O)Nc3ccc(F)cc3)cn2)C1 (centres undefined)	6
COc1ccc(S(=O)(=O)N2CCN(C(=O)c3noc(C)c3CN(C)C)CC2)cc1	-11
Cc1ccc(NC(=O)C(=O)NCCc2csc(-c3ccc(Cl)cc3)n2)cc1C	-61
Cc1cc(C)nc(Nc2ccc(O)cc2)n1	-5
Cn1ccnc1-c1ccc(NCC2COc3ccccc3O2)nn1 (centres undefined)	i
